Assay results: PubChem BioAssay (NCI)
Values joined by “and” are separate entries in the source; they are usually repeats but may differ in a detail not shown here. Equal entries are not always repeated. This is part of a sample that, as a whole, favours compounds with a hit. Of some 79,000 tested, about 15% had one in any assay. Values without a mark were called inactive. Active and inactive are the calls of the source. Cut-off read from the data, not from the text of the source: active = growth inhibition above about 70%; inactive = the rest.

Experiment: NCI Yeast Anticancer Drug Screen. Data for the rad50 strain (AID 155);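 note: 0% = growth of vehicle-only cultures of the same strain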
Settings: S. cerevisiae rad50 strain growth inhibition; at 50.0 µM; active compounds read high
How it was run: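 DNA repair mutant yeast, compound exposure, growth read-out; inhibition is taken relative to vehicle.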
In the case of `CC1(C)[C@@H]2CC[C@@]1(C)CN(CCC[N+](C)(C)C)C2`, the growth inhibition is reported as 15.4%. `CCC1(O)CC(O)c2c(O)c3c(c(O)c2C1C(=O)OC)C(=O)c1cccc(O)c1C3=O` (stereo not given) gave a growth inhibition of 20.8%. `COC(=O)C1C2CCCN2OC1(C)CO` (stereo not given) gave a growth inhibition of -2.6%. With `CCC[CH2][Sn]([Br])([CH2]CCC)[CH2]CCC` the growth inhibition was 91.2% (active). Compound `Cc1ccc2ccccc2c1` has a growth inhibition of 3.9%. Work on `CN1CN(c2ccccc2)C2(CCN(CC(C)(c3ccc(F)cc3)C3OCCCO3)CC2)C1=O` (stereo not given) yielded a growth inhibition of -22.9%. With `C[P+](C)(C)C` the growth inhibition was 15.6% and -6.8%. Compound `C/C=C/C1(CCCC)C(=O)NC(=O)NC1=O` has a growth inhibition of 9.8%. Work on `CCOC(=O)C(Cc1ccc(N(CCCl)CCCl)cc1)NC(=O)C(N)CO` (stereo not given) yielded a growth inhibition of -4.05%. For `CC(COC(=O)NCc1ccccc1)OC(N)=O` (stereo not given), the growth inhibition was -1.05%. `CS/C([S-])=N/N=C(C)C.CS/C([S-])=N/N=C(C)C.[Pt+2]` gave a growth inhibition of 9.1%. `O=c1[nH]cc(N=Cc2ccccc2Cl)c(=O)[nH]1.[Cl][Pt][Cl]` showed a growth inhibition of 20.4%. For `[Mn+3].[O-][Cl+3]([O-])([O-])O.[O-]c1ccccc1C=NCCN1CC1.[O-]c1ccccc1C=NCCN1CC1`, the growth inhibition was 95.5% (active). `CN1C[C@H]2[C@@H](C1=O)[C@H](c1ccccc1)ON2C` showed a growth inhibition of -16.4%. With `O=C(O)COc1nc(Cl)c(Cl)cc1Cl` the growth inhibition was 3.3%. `CCCCOc1ccc([As](=O)(O)O)cc1` gave a growth inhibition of -17.4%. `CC1=CC(=O)NP(=O)(Oc2ccc(C)cc2)N1` (stereo not given) showed a growth inhibition of -7.7%. `C[C@]12C=CC(=O)C=C1CC[C@@H]1[C@@H]2C(=O)C[C@]2(C)C(=O)CC[C@@H]12` showed a growth inhibition of -11.4%. Compound `O=C1C2CCN(CC2)C1(CO)CO` has a growth inhibition of -4.4%. `O=P(c1ccccc1)(c1ccccc1)c1ccccc1.O=P(c1ccccc1)(c1ccccc1)c1ccccc1.O=P(c1ccccc1)(c1ccccc1)c1ccccc1.O=P(c1ccccc1)(c1ccccc1)c1ccccc1.[Co+2].[O-][Cl+3]([O-])([O-])O` gave a growth inhibition of 22.7%. In the case of `COc1cc2c(c(Oc3ccc(C)cc3)c1)CN(C)CC2`, the growth inhibition is reported as 32.4%. With `CC(C)(C)C1COP(=S)(C(C)(C)C)OC1` (stereo not given) the growth inhibition was -8.3%. For `N#CCCCl`, the growth inhibition was -13.7%. `NNC(=O)NC(=O)NN` gave a growth inhibition of 1.25%. With `Cc1ccccc1N` the growth inhibition was 4.1%. `CC(C)(C)C1(C)CN(N=O)C(=O)O1` (stereo not given) gave a growth inhibition of -5.05%. Compound `NC(CCCCCP(=O)(O)O)C(=O)O` (stereo not given) has a growth inhibition of -38.8%. `O=C(NCCc1ccc([N+](=O)[O-])cc1)c1ccc(S(=O)(=O)F)cc1` showed a growth inhibition of 1.9%. In the case of `CC(NC1=NCCO1)c1ccccc1Cl` (stereo not given), the growth inhibition is reported as -8.85%. For `O=C(/C=C/c1ccccc1)Nc1ccc(Cl)cc1C(=O)c1ccccc1`, the growth inhibition was -2.6%. Compound `Cc1ccc(NC(=O)C(Cl)(Cl)Cl)cc1Cl` has a growth inhibition of 1.8%. `CC1=NCCN=C(C)C1[N+](=O)[O-]` gave a growth inhibition of 6.7%. `O=C(O)CCCC1CCCCC1.[Ni]` showed a growth inhibition of -6.95%. Compound `CCN1C(=O)C(=Cc2ccc(-c3ccccc3)cc2)C(=O)N(CC)C1=S` has a growth inhibition of 32.4%. In the case of `O=C(O)C1C2C=Cc3ccccc3C21` (stereo not given), the growth inhibition is reported as 4.5%. `C#CCOC(=O)C=[N+]=[N-]` gave a growth inhibition of -11.7%. Compound `COc1ccccc1CC(C)N` (stereo not given) has a growth inhibition of 1.35%. Work on `CCNC(=O)CCl` yielded a growth inhibition of 3.75%. With `O=C(Cc1c[nH]c2ccccc12)N/N=C\c1ccc(N(CCCl)CCCl)cc1` the growth inhibition was 22.4%. `CCN(CC)C(=S)SCc1ccccc1OC(=O)NC` gave a growth inhibition of -4.35%.

Experiment: NCI Yeast Anticancer Drug Screen. Data for the mec2-1 strain (AID 157)
Settings: S. cerevisiae mec2-1 strain, at 50.0 µM, active compounds read high
How it was run: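 Readout is yeast growth inhibition, normalised to vehicle-treated controls, in the mec2-1 strain exposed to compound.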
Work on `CC1(C)[C@@H]2CC[C@@]1(C)CN(CCC[N+](C)(C)C)C2` yielded a growth inhibition of -11.8%. `CCC1(O)CC(O)c2c(O)c3c(c(O)c2C1C(=O)OC)C(=O)c1cccc(O)c1C3=O` (stereo not given) gave a growth inhibition of 39.8%. With `COC(=O)C1C2CCCN2OC1(C)CO` (stereo not given) the growth inhibition was 12.5%. For `CCC[CH2][Sn]([Br])([CH2]CCC)[CH2]CCC`, the growth inhibition was 97.8% (active). `Cc1ccc2ccccc2c1` showed a growth inhibition of -14.5%. With `CN1CN(c2ccccc2)C2(CCN(CC(C)(c3ccc(F)cc3)C3OCCCO3)CC2)C1=O` (stereo not given) the growth inhibition was -18.9%. For `C[P+](C)(C)C`, the growth inhibition was -17.2% and 7.3%. `C/C=C/C1(CCCC)C(=O)NC(=O)NC1=O` gave a growth inhibition of 3.35%. Work on `CCOC(=O)C(Cc1ccc(N(CCCl)CCCl)cc1)NC(=O)C(N)CO` (stereo not given) yielded a growth inhibition of 17.6%. In the case of `CC(COC(=O)NCc1ccccc1)OC(N)=O` (stereo not given), the growth inhibition is reported as -14.8%. `CS/C([S-])=N/N=C(C)C.CS/C([S-])=N/N=C(C)C.[Pt+2]` showed a growth inhibition of 1.45%. In the case of `O=c1[nH]cc(N=Cc2ccccc2Cl)c(=O)[nH]1.[Cl][Pt][Cl]`, the growth inhibition is reported as -5.75%. In the case of `[Mn+3].[O-][Cl+3]([O-])([O-])O.[O-]c1ccccc1C=NCCN1CC1.[O-]c1ccccc1C=NCCN1CC1`, the growth inhibition is reported as 98.7% (active). In the case of `CN1C[C@H]2[C@@H](C1=O)[C@H](c1ccccc1)ON2C`, the growth inhibition is reported as -55.2%. With `O=C(O)COc1nc(Cl)c(Cl)cc1Cl` the growth inhibition was 6%. With `CCCCOc1ccc([As](=O)(O)O)cc1` the growth inhibition was -10.2%. `CC1=CC(=O)NP(=O)(Oc2ccc(C)cc2)N1` (stereo not given) gave a growth inhibition of 16.1%. With `C[C@]12C=CC(=O)C=C1CC[C@@H]1[C@@H]2C(=O)C[C@]2(C)C(=O)CC[C@@H]12` the growth inhibition was -19.1%. With `O=C1C2CCN(CC2)C1(CO)CO` the growth inhibition was -4.25%. `O=P(c1ccccc1)(c1ccccc1)c1ccccc1.O=P(c1ccccc1)(c1ccccc1)c1ccccc1.O=P(c1ccccc1)(c1ccccc1)c1ccccc1.O=P(c1ccccc1)(c1ccccc1)c1ccccc1.[Co+2].[O-][Cl+3]([O-])([O-])O` showed a growth inhibition of 3.45%. Compound `COc1cc2c(c(Oc3ccc(C)cc3)c1)CN(C)CC2` has a growth inhibition of 19.3%. With `CC(C)(C)C1COP(=S)(C(C)(C)C)OC1` (stereo not given) the growth inhibition was -5.6%. In the case of `N#CCCCl`, the growth inhibition is reported as -1.9%. Compound `NNC(=O)NC(=O)NN` has a growth inhibition of 5.4%. For `Cc1ccccc1N`, the growth inhibition was -14.4%. For `CC(C)(C)C1(C)CN(N=O)C(=O)O1` (stereo not given), the growth inhibition was -9.7%. Work on `NC(CCCCCP(=O)(O)O)C(=O)O` (stereo not given) yielded a growth inhibition of -29.8%. `O=C(NCCc1ccc([N+](=O)[O-])cc1)c1ccc(S(=O)(=O)F)cc1` gave a growth inhibition of 12.7%. With `CC(NC1=NCCO1)c1ccccc1Cl` (stereo not given) the growth inhibition was -29%. Compound `O=C(/C=C/c1ccccc1)Nc1ccc(Cl)cc1C(=O)c1ccccc1` has a growth inhibition of 14.8%. In the case of `Cc1ccc(NC(=O)C(Cl)(Cl)Cl)cc1Cl`, the growth inhibition is reported as 20.6%. For `CC1=NCCN=C(C)C1[N+](=O)[O-]`, the growth inhibition was 10.9%. `O=C(O)CCCC1CCCCC1.[Ni]` gave a growth inhibition of 14.8%. For `CCN1C(=O)C(=Cc2ccc(-c3ccccc3)cc2)C(=O)N(CC)C1=S`, the growth inhibition was -5.5%. With `O=C(O)C1C2C=Cc3ccccc3C21` (stereo not given) the growth inhibition was 2.9%. Compound `C#CCOC(=O)C=[N+]=[N-]` has a growth inhibition of -6.75%. `COc1ccccc1CC(C)N` (stereo not given) gave a growth inhibition of -5.6%. `CCNC(=O)CCl` showed a growth inhibition of 1.2%. `O=C(Cc1c[nH]c2ccccc12)N/N=C\c1ccc(N(CCCl)CCCl)cc1` showed a growth inhibition of -10.3%. In the case of `CCN(CC)C(=S)SCc1ccccc1OC(=O)NC`, the growth inhibition is reported as -8.6%.
